Data taken from PubChem BioAssay AID1159580 (chemical genetic matrix, 2015).
Where “and” joins values, the source holds several entries; their conditions need not be identical. Equal entries are not always repeated. In all, about 5,500 compounds went through this assay and about 2,000 (36%) were called active. Inconclusive results (about 18%) are left out. Rule as the data show it: active = normalized growth mostly below about 0.91 (no sharp cut-off); inconclusive = no clear call, values can overlap the other calls; inactive = mostly above about 0.92. This is one part of the list.

Assay: chemical genetic growth profiling, strain panel (AID 1159580);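 also: tested at 20 µM; growth read once vehicle control cultures reached saturation at 30 °C; 1 = growth at the plate median or of vehicle wells; lower values mean less growth of the strain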
Conditions: S. cerevisiae deletion strains, growth OD
[1] = locus YAL040C, strain CLN3, active compounds read low
[2] = locus YCL061C, strain MRC1 (second series), active compounds read low
[3] = locus YDR150W, strain NUM1, active compounds read low
[4] = locus YDR363W, strain ESC2, active compounds read low
[5] = locus YER002W, strain NOP16, active compounds read low
[6] = locus YGR078C, strain PAC10, active compounds read low
[7] = locus YGR229C, strain SMI1, active compounds read low
[8] = locus YNL128W, strain TEP1, active compounds read low
[9] = locus YNL175C, strain NOP13, active compounds read low
[10] = locus YNL197C, strain WHI3, active compounds read low
[11] = locus YNL224C, strain SQS1, active compounds read low
[12] = locus YOR083W, strain WHI5 (second series), active compounds read low
[13] = locus YPL241C, strain CIN2, active compounds read low
[14] = locus YHR030C, strain SLT2, active compounds read low
[15] = locus YHR079C, strain IRE1, active compounds read low
[16] = locus YJL095W, strain BCK1, active compounds read low
[17] = locus YJR066W, strain TOR1, active compounds read low
[18] = locus YLR113W, strain HOG1, active compounds read low
[19] = locus YMR263W, strain SAP30, active compounds read low
[20] = locus YNL183C, strain NPR1, active compounds read low
[21] = locus YOR231W, strain MKK1, active compounds read low
[22] = locus YPL256C, strain CLN2, active compounds read low
[23] = locus YMR307W, strain GAS1, active compounds read low

Measured: normalized growth

COc1cc2nc(N3CC=[N+](C(=O)c4ccco4)CC3)nc(N)c2cc1OC
inactive: [1] 1.02 | [2] 1 | [3] 1 | [4] 1.01 | [5] 1.01 | [6] 1.01 | [7] 1.01 | [8] 1 | locus YNL153C, strain GIM3, active compounds read low 0.978 | [9] 0.998 | [10] 1.01 | [11] 1.06 | [12] 1.01 | [13] 1

COc1cc2nc(N3CCN(C(=O)C4COc5ccccc5O4)CC3)nc(N)c2cc1OC (stereo not given)
inactive: [1] 0.982 | [2] 0.985 | [4] 1.07 | [5] 1.01 | [6] 0.986 | [14] 1.03 | [15] 0.981 | [16] 0.983 | [17] 0.968 | [18] 0.999 | [19] 1.01 | [8] 1.01 | [9] 0.99 | [20] 0.939 | [10] 0.947 | [11] 1.01 | [12] 0.988 | [21] 0.983 | [22] 0.988

COc1cc2nc(N3CCN(C(=O)OCc4ccccc4)C(C(=O)NC(C)(C)C)C3)nc(N)c2cc1OC (stereo not given)
inactive: [1] 0.999 | [2] 0.984 | [3] 0.997 | [4] 0.967 | [6] 1.01 | [19] 0.993 | [23] 0.989 | [8] 1.08 | [9] 1.02 | [10] 1.03 | [11] 1.03 | locus YNL322C, strain KRE1, active compounds read low 0.985 | [12] 1.07 | [13] 0.991
active: [5] 1.14 [resistant]

CC(C)=CC1C(C(=O)OCc2cccc(Oc3ccccc3)c2)C1(C)C (stereo not given)
inactive: locus YAL021C, strain ccr4, active compounds read low 1.01 | locus YAL026C, strain drs2, active compounds read low 1.02 | locus YAL030W, strain snc1, active compounds read low 1.01 | locus YBL061C, strain skt5, active compounds read low 1.01 | locus YBR009C, strain hhf1, active compounds read low 1.01 | locus YBR021W, strain FUR4, active compounds read low 0.998 | locus YBR023C, strain chs3, active compounds read low 1.01 | locus YBR171W, strain sec66, active compounds read low 1.02 | locus YBR229C, strain ROT2, active compounds read low 0.947 | locus YBR231C, strain swc5, active compounds read low 0.994 | locus YBR279W, strain paf1, active compounds read low 1 | locus YCL011C, strain gbp2, active compounds read low 1.01 | locus YCL016C, strain dcc1, active compounds read low 1.01 | locus YCL029C, strain bik1, active compounds read low 0.972 | locus YCL069W, strain vba3, active compounds read low 1.01 | locus YCR088W, strain abp1, active compounds read low 1.01 | locus YDL005C, strain med2, active compounds read low 1.01 | locus YDL035C, strain GPR1, active compounds read low 0.965 | locus YDL040C, strain nat1, active compounds read low 1 | locus YDL074C, strain BRE1, active compounds read low 1.01 | locus YDL101C, strain DUN1, active compounds read low 0.997 | locus YDL185W, strain tfp1, active compounds read low 0.968 | locus YDL192W, strain arf1, active compounds read low 0.987 | locus YDR001C, strain nth1, active compounds read low 1.01 | locus YDR069C, strain doa4, active compounds read low 0.99 | locus YDR101C, strain arx1, active compounds read low 0.967 | locus YDR137W, strain rgp1, active compounds read low 0.993 | [3] 0.993 | locus YDR159W, strain sac3, active compounds read low 1.02 | locus YDR162C, strain NBP2, active compounds read low 0.964 | locus YDR195W, strain ref2 0.98 | locus YDR297W, strain sur2, active compounds read low 1 | locus YDR318W, strain mcm21, active compounds read low 0.986 | locus YDR334W, strain swr1, active compounds read low 1.01 | locus YDR335W, strain msn5, active compounds read low 1.02 | locus YDR388W, active compounds read low 0.983 | locus YDR392W, strain spt3, active compounds read low 1.02 | locus YDR502C, strain sam2, active compounds read low 0.992 | locus YEL003W, strain gim4, active compounds read low 1.01 | locus YEL037C, strain rad23, active compounds read low 1.01 | locus YEL061C, strain CIN8 (second series), active compounds read low 1.01 | locus YEL061C, strain CIN8, active compounds read low 0.995 | locus YER015W, strain faa2, active compounds read low 1.01 | locus YER016W, strain bim1, active compounds read low 1.01 | locus YER110C, active compounds read low 0.978 | locus YER111C, strain swi4, active compounds read low 1.01 | locus YER155C, strain BEM2 (second series), active compounds read low 1.02 | locus YER155C, strain BEM2, active compounds read low 0.998 | locus YER167W, strain BCK2, active compounds read low 0.99 | locus YFR010W, strain ubp6, active compounds read low 0.997 | locus YGL078C, strain dbp3, active compounds read low 0.987 | locus YGL086W, strain mad1, active compounds read low 0.996 | locus YGL167C, strain pmr1, active compounds read low 1.02 | locus YGL173C, strain kem1, active compounds read low 1 | locus YGL227W, strain vid30, active compounds read low 1.01 | locus YGL240W, strain doc1, active compounds read low 1.03 | locus YGL248W, strain PDE1, active compounds read low 1.01 | locus YGL253W, strain hxk2, active compounds read low 1.01 | [6] 1.01 | locus YGR135W, strain pre9, active compounds read low 0.982 | [7] 0.99 | locus YGR252W, strain gcn5, active compounds read low 0.991 | locus YHR013C, strain ard1, active compounds read low 1.01 | locus YHR027C, strain rpn1, active compounds read low 1.01 | [14] 0.987 and 0.975 | locus YHR079C, strain IRE1 (second series), active compounds read low 0.99 | [15] 0.979 | locus YHR094C, strain hxt1, active compounds read low 0.988 | locus YHR129C, strain ARP1, active compounds read low 0.991 | locus YHR142W, strain chs7, active compounds read low 1 | locus YHR200W, strain rpn10, active compounds read low 0.976 | locus YIL066C, strain RNR3, active compounds read low 0.96 | locus YIL073C, strain SPO22, active compounds read low 1 | locus YIL125W, strain kgd1, active compounds read low 0.976 | locus YIR030C, strain dcg1, active compounds read low 0.982 | locus YJL092W, strain hpr5, active compounds read low 1.01 | locus YJL095W, strain BCK1 (second series), active compounds read low 1 | [16] 1.06 and 0.979 | locus YJL115W, strain asf1, active compounds read low 1.02 | locus YJL129C, strain trk1, active compounds read low 1.03 | locus YJL134W, strain LCB3, active compounds read low 0.987 | locus YJL154C, strain vps35, active compounds read low 1.01 | locus YJL164C, strain tpk1, active compounds read low 1.01 | locus YJL166W, strain qcr8, active compounds read low 1 | locus YJL168C, strain set2, active compounds read low 0.994 | locus YJL187C, strain SWE1 (second series), active compounds read low 1.04 | locus YJR043C, strain POL32, active compounds read low 0.971 | [17] 0.896 | locus YKL009W, strain mrt4, active compounds read low 0.977 | locus YKL068W, active compounds read low 0.987 | locus YKL085W, strain MDH1 (second series), active compounds read low 1 | locus YKL085W, strain MDH1, active compounds read low 1 | locus YKL160W, strain elf1, active compounds read low 1.02 | locus YKL190W, strain CNB1, active compounds read low 0.997 | locus YKR001C, strain vps1, active compounds read low 0.992 | locus YKR026C, strain gcn3, active compounds read low 1.01 | locus YKR091W, strain srl3, active compounds read low 1.01 | locus YLL001W, strain dnm1, active compounds read low 1.02 | locus YLL026W, active compounds read low 1.01 | locus YLL041C, strain sdh2, active compounds read low 1.02 | locus YLR027C, strain aat2, active compounds read low 1.01 | locus YLR039C, strain RIC1, active compounds read low 0.972 | locus YLR058C, strain SHM2, active compounds read low 0.993 | locus YLR102C, strain apc9, active compounds read low 0.991 | [18] 0.998 | locus YLR221C, strain rsa3, active compounds read low 1.01 | locus YLR258W, strain gsy2, active compounds read low 1.01 | locus YLR262C, strain YPT6 (second series), active compounds read low 1.01 | locus YLR262C, strain YPT6, active compounds read low 0.927 | locus YLR268W, strain sec22, active compounds read low 0.993 | locus YLR320W, strain mms22, active compounds read low 1.01 | locus YLR330W, strain CHS5, active compounds read low 0.984 | locus YLR342W, strain FKS1 (second series), active compounds read low 0.959 | locus YLR342W, strain FKS1, active compounds read low 1.01 | locus YLR357W, strain rsc2, active compounds read low 1.01 | locus YLR370C, strain arc18, active compounds read low 1.03 | locus YLR371W, strain rom2, active compounds read low 0.972 | locus YLR384C, strain iki3, active compounds read low 1.02 | locus YLR418C, strain cdc73, active compounds read low 0.985 | locus YML016C, strain PPZ1, active compounds read low 0.993 | locus YML032C, strain rad52, active compounds read low 0.983 | locus YML120C, strain ndi1, active compounds read low 1.01 | locus YML124C, strain tub3, active compounds read low 0.995 | locus YMR058W, strain fet3, active compounds read low 1.02 | locus YMR078C, strain ctf18, active compounds read low 0.972 | locus YMR125W, strain sto1, active compounds read low 1.02 | locus YMR129W, active compounds read low 1 | locus YMR205C, strain PFK2, active compounds read low 0.993 | locus YMR223W, strain ubp8, active compounds read low 0.983 | locus YMR231W, strain pep5, active compounds read low 1.01 | [23] 1.02 | locus YNL067W, strain RPL9B, active compounds read low 1.04 | locus YNL071W, strain lat1, active compounds read low 1.01 | [20] 0.934 | locus YNL209W, strain ssb2, active compounds read low 0.998 | locus YNL233W, strain BNI4, active compounds read low 1.05 | locus YNL248C, strain rpa49, active compounds read low 0.994 | locus YNL250W, strain rad50, active compounds read low 0.982 | locus YNL271C, strain bni1, active compounds read low 0.971 | locus YNL298W, strain CLA4, active compounds read low 0.986 | locus YNL307C, strain MCK1, active compounds read low 0.983 | locus YNL322C, strain KRE1 (second series), active compounds read low 1.01 | locus YNR049C, strain mso1, active compounds read low 1.01 | locus YNR052C, strain pop2, active compounds read low 0.988 | locus YOL006C, strain TOP1, active compounds read low 1.12 | locus YOL012C, strain htz1 1.31 | locus YOL147C, strain pex11, active compounds read low 0.988 | locus YOR001W, strain rrp6, active compounds read low 0.988 | locus YOR061W, strain CKA2, active compounds read low 0.977 | locus YOR069W, strain VPS5, active compounds read low 0.992 | locus YOR070C, strain gyp1, active compounds read low 1 | locus YOR080W, strain dia2, active compounds read low 1.01 | locus YOR083W, strain WHI5, active compounds read low 1 | locus YOR106W, strain vam3, active compounds read low 0.938 | locus YOR136W, strain idh2, active compounds read low 0.996 | locus YOR144C, strain elg1, active compounds read low 0.971 | locus YOR184W, strain ser1, active compounds read low 0.992 | [21] 0.989 | locus YOR265W, strain rbl2, active compounds read low 0.996 | locus YOR270C, strain vph1, active compounds read low 0.948 | locus YOR290C, strain snf2, active compounds read low 1.02 | locus YOR316C, strain cot1, active compounds read low 0.985 | locus YPL051W, strain arl3, active compounds read low 0.995 | locus YPL078C, strain atp4, active compounds read low 1.02 | locus YPL106C, strain sse1, active compounds read low 1.04 | locus YPL240C, strain hsp82, active compounds read low 1.01 | [22] 0.995 | locus YPR119W, strain clb2, active compounds read low 0.988 | locus YPR141C, strain kar3, active compounds read low 0.982 | locus YPR163C, strain tif3, active compounds read low 0.97 | locus YPR167C, strain met16, active compounds read low 0.983 | strain wtn01, active compounds read low 0.995
